Assay results as given in PubChem BioAssay AID1159580 (chemical genetic matrix, 2015).
Screen size: about 5,500 compounds; about 2,000 (36%) were called active. Inconclusive results (about 18%) are left out. No stated cut-off is given here; in the data, active means normalized growth mostly below about 0.91 (no sharp cut-off); inconclusive means no clear call, values can overlap the other calls; inactive means mostly above about 0.92. The list shows a part of the results.

Assay: chemical genetic growth profiling, strain panel (AID 1159580);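 further: tested at 20 µM; growth read once vehicle control cultures reached saturation at 30 °C; 1 = growth at the plate median or of vehicle wells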
Details: growth OD

Measured: normalized growth

COC1C(O)C(O)C(O)[C@@H](O)C1O (some centres undefined)
inactive: S. cerevisiae deletion strains, locus YJR066W, strain TOR1, stronger effect = lower value 0.926 | S. cerevisiae deletion strains, locus YJR075W, strain HOC1, stronger effect = lower value 1.01 | S. cerevisiae deletion strains, locus YKL009W, strain mrt4, stronger effect = lower value 1.1 | S. cerevisiae deletion strains, locus YKL068W, stronger effect = lower value 1.01 | S. cerevisiae deletion strains, locus YKL085W, strain MDH1 (second series), stronger effect = lower value 1.02 | S. cerevisiae deletion strains, locus YKL085W, strain MDH1, stronger effect = lower value 1.02 | S. cerevisiae deletion strains, locus YKL160W, strain elf1, stronger effect = lower value 0.968 | S. cerevisiae deletion strains, locus YKL190W, strain CNB1, stronger effect = lower value 1.01 | S. cerevisiae deletion strains, locus YKR001C, strain vps1, stronger effect = lower value 1.05 | S. cerevisiae deletion strains, locus YKR026C, strain gcn3, stronger effect = lower value 0.978 | S. cerevisiae deletion strains, locus YKR091W, strain srl3, stronger effect = lower value 0.972 | S. cerevisiae deletion strains, locus YLL001W, strain dnm1, stronger effect = lower value 0.944 | S. cerevisiae deletion strains, locus YLL026W, stronger effect = lower value 0.992 | S. cerevisiae deletion strains, locus YLL041C, strain sdh2, stronger effect = lower value 0.978 | S. cerevisiae deletion strains, locus YLR027C, strain aat2, stronger effect = lower value 0.969 | S. cerevisiae deletion strains, locus YLR039C, strain RIC1, stronger effect = lower value 1.07 | S. cerevisiae deletion strains, locus YLR058C, strain SHM2, stronger effect = lower value 1.01 | S. cerevisiae deletion strains, locus YLR102C, strain apc9, stronger effect = lower value 1.02 | S. cerevisiae deletion strains, locus YLR113W, strain HOG1, stronger effect = lower value 0.97 | S. cerevisiae deletion strains, locus YLR221C, strain rsa3, stronger effect = lower value 0.965 | S. cerevisiae deletion strains, locus YLR258W, strain gsy2, stronger effect = lower value 0.979 | S. cerevisiae deletion strains, locus YLR262C, strain YPT6 (second series), stronger effect = lower value 0.971 | S. cerevisiae deletion strains, locus YLR262C, strain YPT6, stronger effect = lower value 1.03 | S. cerevisiae deletion strains, locus YLR268W, strain sec22, stronger effect = lower value 1.05 | S. cerevisiae deletion strains, locus YLR320W, strain mms22, stronger effect = lower value 0.963 | S. cerevisiae deletion strains, locus YLR330W, strain CHS5, stronger effect = lower value 1.01 | S. cerevisiae deletion strains, locus YLR342W, strain FKS1 (second series), stronger effect = lower value 1.08 | S. cerevisiae deletion strains, locus YLR342W, strain FKS1, stronger effect = lower value 0.973 | S. cerevisiae deletion strains, locus YLR357W, strain rsc2, stronger effect = lower value 0.959 | S. cerevisiae deletion strains, locus YLR370C, strain arc18, stronger effect = lower value 0.971 | S. cerevisiae deletion strains, locus YLR371W, strain rom2, stronger effect = lower value 1.02 | S. cerevisiae deletion strains, locus YLR384C, strain iki3, stronger effect = lower value 0.96 | S. cerevisiae deletion strains, locus YLR418C, strain cdc73, stronger effect = lower value 1.06 | S. cerevisiae deletion strains, locus YML016C, strain PPZ1, stronger effect = lower value 1.01 | S. cerevisiae deletion strains, locus YML032C, strain rad52, stronger effect = lower value 1.04 | S. cerevisiae deletion strains, locus YML120C, strain ndi1, stronger effect = lower value 0.97 | S. cerevisiae deletion strains, locus YML124C, strain tub3, stronger effect = lower value 1.02 | S. cerevisiae deletion strains, locus YMR058W, strain fet3, stronger effect = lower value 0.973 | S. cerevisiae deletion strains, locus YMR078C, strain ctf18, stronger effect = lower value 1.01 | S. cerevisiae deletion strains, locus YMR125W, strain sto1, stronger effect = lower value 0.958 | S. cerevisiae deletion strains, locus YMR129W, stronger effect = lower value 0.976 | S. cerevisiae deletion strains, locus YMR205C, strain PFK2, stronger effect = lower value 0.966 | S. cerevisiae deletion strains, locus YMR223W, strain ubp8, stronger effect = lower value 1 | S. cerevisiae deletion strains, locus YMR231W, strain pep5, stronger effect = lower value 0.971 | S. cerevisiae deletion strains, locus YMR263W, strain SAP30, stronger effect = lower value 0.997 | S. cerevisiae deletion strains, locus YMR307W, strain GAS1, stronger effect = lower value 1.05 | S. cerevisiae deletion strains, locus YNL067W, strain RPL9B, stronger effect = lower value 0.998 | S. cerevisiae deletion strains, locus YNL071W, strain lat1, stronger effect = lower value 0.973 | S. cerevisiae deletion strains, locus YNL128W, strain TEP1, stronger effect = lower value 1.03 | S. cerevisiae deletion strains, locus YNL183C, strain NPR1, stronger effect = lower value 0.962 | S. cerevisiae deletion strains, locus YNL209W, strain ssb2, stronger effect = lower value 0.987 | S. cerevisiae deletion strains, locus YNL233W, strain BNI4, stronger effect = lower value 1.01 | S. cerevisiae deletion strains, locus YNL248C, strain rpa49, stronger effect = lower value 0.976 | S. cerevisiae deletion strains, locus YNL250W, strain rad50, stronger effect = lower value 1.02 | S. cerevisiae deletion strains, locus YNL271C, strain bni1, stronger effect = lower value 1.01 | S. cerevisiae deletion strains, locus YNL298W, strain CLA4, stronger effect = lower value 1.03 | S. cerevisiae deletion strains, locus YNL307C, strain MCK1, stronger effect = lower value 1.02 | S. cerevisiae deletion strains, locus YNL322C, strain KRE1 (second series), stronger effect = lower value 0.97 | S. cerevisiae deletion strains, locus YNR049C, strain mso1, stronger effect = lower value 0.979 | S. cerevisiae deletion strains, locus YNR052C, strain pop2, stronger effect = lower value 1.01 | S. cerevisiae deletion strains, locus YOL012C, strain htz1 1.17 | S. cerevisiae deletion strains, locus YOL147C, strain pex11, stronger effect = lower value 1.01 | S. cerevisiae deletion strains, locus YOR001W, strain rrp6, stronger effect = lower value 0.995 | S. cerevisiae deletion strains, locus YOR061W, strain CKA2, stronger effect = lower value 1.02 | S. cerevisiae deletion strains, locus YOR069W, strain VPS5, stronger effect = lower value 1.01 | S. cerevisiae deletion strains, locus YOR070C, strain gyp1, stronger effect = lower value 1 | S. cerevisiae deletion strains, locus YOR080W, strain dia2, stronger effect = lower value 0.979 | S. cerevisiae deletion strains, locus YOR083W, strain WHI5, stronger effect = lower value 0.964 | S. cerevisiae deletion strains, locus YOR106W, strain vam3, stronger effect = lower value 0.96 | S. cerevisiae deletion strains, locus YOR136W, strain idh2, stronger effect = lower value 1.03 | S. cerevisiae deletion strains, locus YOR144C, strain elg1, stronger effect = lower value 1.01 | S. cerevisiae deletion strains, locus YOR184W, strain ser1, stronger effect = lower value 1.03 | S. cerevisiae deletion strains, locus YOR231W, strain MKK1, stronger effect = lower value 0.977 | S. cerevisiae deletion strains, locus YOR265W, strain rbl2, stronger effect = lower value 0.989 | S. cerevisiae deletion strains, locus YOR270C, strain vph1, stronger effect = lower value 0.985 | S. cerevisiae deletion strains, locus YOR290C, strain snf2, stronger effect = lower value 0.913 | S. cerevisiae deletion strains, locus YOR316C, strain cot1, stronger effect = lower value 1.02 | S. cerevisiae deletion strains, locus YPL051W, strain arl3, stronger effect = lower value 0.97 | S. cerevisiae deletion strains, locus YPL055C, strain LGE1, stronger effect = lower value 1.02 | S. cerevisiae deletion strains, locus YPL078C, strain atp4, stronger effect = lower value 0.965 | S. cerevisiae deletion strains, locus YPL106C, strain sse1, stronger effect = lower value 0.949 | S. cerevisiae deletion strains, locus YPL240C, strain hsp82, stronger effect = lower value 0.986 | S. cerevisiae deletion strains, locus YPL256C, strain CLN2, stronger effect = lower value 0.93 | S. cerevisiae deletion strains, locus YPR119W, strain clb2, stronger effect = lower value 1.02 | S. cerevisiae deletion strains, locus YPR141C, strain kar3, stronger effect = lower value 1.03 | S. cerevisiae deletion strains, locus YPR163C, strain tif3, stronger effect = lower value 1.02 | S. cerevisiae deletion strains, locus YPR167C, strain met16, stronger effect = lower value 1.05 | S. cerevisiae deletion strains, strain wtn01, stronger effect = lower value 1.06 | S. cerevisiae strains, strain wild type, stronger effect = lower value 1.01
